Experimental data taken from ChEMBL document CHEMBL4513216, “Probing the Open Global Health Chemical Diversity Library for Multistage-Active Starting Points for Next-Generation Antimalarials” (ACS Infect Dis, 2020).
Among all 65,000 compounds or so, about 2,100 (3.2%) showed an effect of 50% or more. The median lay at about -52%. The sample as a whole holds a higher share of strong results than the screen did.

Each molecule was assayed on Plasmodium falciparum (assay: Screen against P. falciparum Asexual Blood Stage (ABS), at 5uM). Conditions: tested at 5 uM.
Format: functional, Dd2
With `O=C1NCC2(CCC(C(=O)N3CCC(O)CC3)CC2)Oc2ccccc21` (configuration not stated) the INHIBITION was -99.2%.
Work on `CN(Cc1ccccc1)C(=O)CCN1C[C@H](C2CC2)[C@@H](N(C)C)C1` yielded an INHIBITION of 51.9%.
For `O=C(Cc1cccc(Cl)c1)N[C@@H]1CCNC[C@H]1O`, the INHIBITION was -75.4%.
Molecule `CN(C(=O)COc1ccc(F)cc1)[C@@H]1CC[C@@H](n2ccnc2)[C@@H]1O` has an INHIBITION of -72.8%.
For `COc1ccc(CNCC2CNc3cc(C)nn3C2)cn1` (configuration not stated), the INHIBITION was -171%.
`CCN1CCN(S(=O)(=O)c2cc(C)c(Cl)cc2Cl)CC1` showed an INHIBITION of 64.3%.
Molecule `COc1cc(F)ccc1-c1cc(N)ccn1` has an INHIBITION of 52.7%.
In the case of `O=C(c1ccccc1)N1CCCn2c(CN3CCCCC3)nnc2C1`, the INHIBITION is reported as -94.3%.
`COc1ccc(CN2CCc3ncnc(OC(C)C)c3CC2)cc1` gave an INHIBITION of 63.6%.
`Cc1ccc(CN2Cc3nnn(C)c3C(COCC3CC3)C2)s1` (configuration not stated) gave an INHIBITION of -90.4%.
In the case of `Cc1cccc(C2(CNC(=O)CO)CCCC2)c1`, the INHIBITION is reported as -108%.
With `CC(C)Cc1ncc2c(n1)CN(c1cc(NCCO)nc(N)n1)C2` the INHIBITION was -42.2%.
`CC(C)COC(=O)N1CC(=O)N(CCc2ccccc2)CC(O)C1` (configuration not stated) was tested, and the INHIBITION was -47.8%.
Molecule `O=C(Cc1ccccc1)NCCNCc1cccc(O)c1` has an INHIBITION of 6.4%.
`CCCn1ccnc1CN1CCC(O)(CN2CCCCC2)C1` (configuration not stated) was tested, and the INHIBITION was 18.6%.
Work on `CC(C)Cn1cc2nc(N3CCC(O)CC3)[nH]cc-2c1=O` yielded an INHIBITION of -52.3%.
With `CN(C)CC(=O)N1C[C@@H]2CC[C@H](Oc3ccccc3)[C@@H]2C1` the INHIBITION was 61.8%.
Work on `Cc1ccccc1-c1cc(C(=O)N2CCCC(n3ccnc3C)C2)[nH]n1` (configuration not stated) yielded an INHIBITION of -29.5%.
`O=c1oc(-c2cccs2)nn1CC(O)c1ccc2c(c1)CCC2` (configuration not stated) was tested, and the INHIBITION was -20%.
Work on `CC1(C)CN(Cc2c[nH]c(CC3CCCC3)n2)CC[C@]1(C)O` yielded an INHIBITION of -29.5%.
For `CC(C)=CCCC1(C)C=Cc2c(cc(C)n(CCC(=O)O)c2=O)O1` (configuration not stated), the INHIBITION was -18.9%.
`CNC(=O)c1nc(CN2CCOC(Cc3ccc(F)cc3)C2)no1` (configuration not stated) gave an INHIBITION of 51.7%.
`COC(=O)c1ccc(-c2noc(CN(CCO)Cc3cccs3)n2)cc1` gave an INHIBITION of -63.8%.
`N#Cc1ccc(CN2CCCC3(Cc4ccccc4CNC3=O)C2)cc1` (configuration not stated) gave an INHIBITION of 10.7%.
Work on `CC(C)NC(=O)c1sc2ccccc2c1C1CCC(CN)CC1` (configuration not stated) yielded an INHIBITION of 0.324%.
`CCN(CC)C(CNS(=O)(=O)c1ccc(C(=O)NC)cc1)c1ccco1` (configuration not stated) was tested, and the INHIBITION was -31.7%.
In the case of `CNc1cc(C)nc(C2COCCN2Cc2csc(C)n2)n1` (configuration not stated), the INHIBITION is reported as -146%.
Molecule `CCc1cnc(CN(C)C(=O)Nc2cnn(CC3CCCO3)c2)s1` (configuration not stated) has an INHIBITION of -48.8%.
In the case of `Cc1cc(N2CCC(N(C)C(=O)c3ccc(C#N)cc3)CC2)nc(C)n1`, the INHIBITION is reported as -6.47%.
`CC1(c2ccccc2)CCCN(Cc2nnc(-c3cccnc3)o2)C1` (configuration not stated) showed an INHIBITION of -119%.
In the case of `Cc1cc(NCCNS(=O)(=O)c2cn(C)nc2C)c2ccccc2n1`, the INHIBITION is reported as 3.35%.
`CCc1ccc(NC(=O)CCN2CC(n3nc(C)cc3C)C2)cc1` showed an INHIBITION of -12.9%.
In the case of `CNc1ccc(CC2CCCN(Cc3c[nH]cn3)C2)nn1` (configuration not stated), the INHIBITION is reported as -105%.
`CCc1csc(CNc2cc(C)nc(-c3cccnc3)n2)n1` gave an INHIBITION of 4.15%.
With `Fc1ccc(CN2CCc3ncnc(C4CCOC4)c3CC2)cc1` (configuration not stated) the INHIBITION was -78.8%.
`Cc1cc(C)n(CC(C)NC(=O)C2(c3ccc(F)cc3)CC2)n1` (configuration not stated) showed an INHIBITION of -44.3%.
`N[C@@H]1CC[C@@H]1NC(=O)c1ccccc1OC(F)(F)C(F)F` was tested, and the INHIBITION was 42.2%.
For `N#Cc1cccc(CN2CCC3(CC2)CC(c2ccncc2)C(=O)N3)c1` (configuration not stated), the INHIBITION was -29.8%.
`Cc1ccccc1-c1noc(CN2CCn3c(nnc3C3CC3)C2)n1` showed an INHIBITION of 51.7%.
Molecule `Cc1cccc(CN(Cc2ccccn2)Cc2ncc(C(C)(C)C)o2)c1` has an INHIBITION of 60.4%.
`Cc1cnc(N2CCC(OCCN3CCCCC3)C2)nc1C` (configuration not stated) was tested, and the INHIBITION was 23.5%.
Work on `c1ccc(OCCNC2=NCCCN2)cc1` yielded an INHIBITION of 16.3%.
For `O=C(CCc1ccccc1)NCC1CCN(Cc2cccs2)CC1`, the INHIBITION was -7.73%.
Molecule `Oc1cc(-c2ccsc2)nc(C2CCN(Cc3cccnc3)CC2)n1` has an INHIBITION of -96.9%.
`CC(=O)N1CCC2(C1)c1ccccc1S(=O)(=O)N2C` (configuration not stated) showed an INHIBITION of -56.8%.
`Brc1cccnc1OC1CCNCC1` was tested, and the INHIBITION was 35.5%.
With `Cc1occc1C(=O)N1C[C@@H]2OCCN(CCN3CCCC3)[C@@H]2C1` the INHIBITION was -86.8%.
`CC(C#N)CSc1ccccc1NCC(=O)NC(C1CC1)C1CC1` (configuration not stated) was tested, and the INHIBITION was 56.3%.
`Cc1cc2n(n1)CC(CNC1CCN(c3ccccn3)CC1)CN2` (configuration not stated) gave an INHIBITION of -45.8%.
For `Cc1noc(Cl)c1CCC(=O)N1CCN(c2ncccn2)CC1`, the INHIBITION was -34.8%.
`CC1(C)CC(n2cc3nc(N4CCOCC4)[nH]cc-3c2=O)CC(C)(C)N1` was tested, and the INHIBITION was -53.2%.
Work on `CCC(C)n1c(SCC(=O)N2CCOCC2)nc2cc(C)[nH]c2c1=O` (configuration not stated) yielded an INHIBITION of -77%.
`CCC(CO)N(CC=C(C)C)Cc1ccsc1` (configuration not stated) was tested, and the INHIBITION was 23.4%.
For `Nc1nnnn1NCc1cccc(Cl)c1Cl`, the INHIBITION was -65.4%.
Molecule `COCC(=O)NCc1cnc(C)nc1-c1cn(C)c2ccc(OC)cc12` has an INHIBITION of -88.7%.
`COc1cc(CNCc2ccnc(N3CCCCC3)c2)cc(OC)c1` was tested, and the INHIBITION was 61.4%.
`Cn1ncc2c(NC3CCC(N)CC3)nc(C(C)(C)C)nc21` (configuration not stated) gave an INHIBITION of 65.3%.
`NC(=O)CN1CCCC1c1cncc(Oc2ccc(Cl)cc2)n1` (configuration not stated) was tested, and the INHIBITION was 9.38%.
Work on `O=C(c1c[nH]cn1)N1CCC(F)(F)C2(CCN(c3cnccn3)C2)C1` (configuration not stated) yielded an INHIBITION of -94.9%.
`Cc1cc(N2CCC(c3ncc[nH]3)CC2)cc(C)n1` gave an INHIBITION of -26.7%.
`Cc1cccc(C(C(=O)N2CC(Oc3ccccc3F)C2)N(C)C)c1` (configuration not stated) gave an INHIBITION of 2.84%.
`CCc1ccc(CN2C[C@@H]3OCCN(c4ccnc(N(C)C)n4)[C@@H]3C2)o1` showed an INHIBITION of 9.71%.
`Cn1cc(C2CCCN2Cc2csc(-c3ccccc3)n2)cn1` (configuration not stated) was tested, and the INHIBITION was 53.8%.
Work on `c1ccc(CC2CCN(Cc3ccnc(-c4cccnc4)n3)CC2)cc1` yielded an INHIBITION of -20%.
`CCC[C@@H]1CN(C(=O)c2cc(-c3cccs3)n(C)n2)C[C@H]1N(C)C` showed an INHIBITION of -63%.
For `COc1cccc([C@H]2CN(CCCS(=O)(=O)N(C)C)C[C@@H]2N)c1`, the INHIBITION was -56.8%.
Molecule `Cc1ccc(CN(CCCN(C)C)Cc2cnc(C)n2C)o1` has an INHIBITION of -17.8%.
